Measurements published in the supplement of paper PMC6555819.

Tests used:
Experiment in all cases: PBM binding z-score (relative to random genomic background probes); higher = stronger binding; sequences stand for … in GC…GCGATTGACAGCGTAGAATGAAGG
[1] = system: FXR:RXRa (NR concentration 270 nM, RXRa partner concentration 90 nM)
Procedure, shortened: (§1)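 On custom Agilent 4×180K arrays, double-stranded probes with 34-nt variable regions carried direct-repeat seeds, single-nucleotide variants, half-site ablations or random human genomic background. Ligand-free nuclear receptor dimers were applied for 1 h, and binding was read with antibodies against each partner (one per run). Binding z-scores come from regression-normalized fluorescence, with the random background probes as reference.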

[2] = system: LXRa:RXRa (NR concentration 270 nM, RXRa partner concentration 90 nM)
Procedure, shortened: as §1

[3] = system: LXRa homodimer (NR concentration 270 nM)
Procedure, shortened: as §1

[4] = system: LXRb:RXRa (NR concentration 270 nM, RXRa partner concentration 90 nM)
Procedure, shortened: as §1

[5] = system: LXRb homodimer (NR concentration 270 nM)
Procedure, shortened: as §1

[6] = system: PPARa:RXRa (NR concentration 270 nM, RXRa partner concentration 90 nM)
Procedure, shortened: as §1

[7] = system: PPARg:RXRa (NR concentration 180 nM, RXRa partner concentration 90 nM)
Procedure, shortened: as §1

[8] = system: PPARg:RXRa 270nM:90nM, anti-RXR (NR concentration 270 nM, RXRa partner concentration 90 nM)
Procedure, shortened: as §1

[9] = system: PPARg:RXRa 30nM:10nM, anti-RXR (NR concentration 30 nM, RXRa partner concentration 10 nM)
Procedure, shortened: as §1

[10] = system: PPARg:RXRa 90nM:30nM, anti-RXR (NR concentration 90 nM, RXRa partner concentration 30 nM)
Procedure, shortened: as §1

[11] = system: PPARg:RXRa DBDmut IVT, anti-RXR (DBD mutation: RXRa K156A/R161A, NR concentration 270 nM, RXRa partner concentration 90 nM)
Procedure, shortened: as §1

[12] = system: PPARg:RXRa IVT, anti-PPARg (NR concentration 270 nM, RXRa partner concentration 90 nM)
Procedure, shortened: as §1

[13] = system: PPARg DBDmut:RXRa IVT, anti-PPARg (DBD mutation: PPARg1 K132A/R137A, NR concentration 270 nM, RXRa partner concentration 90 nM)
Procedure, shortened: as §1

[14] = system: PPARg DBDmut IVT, anti-PPARg (DBD mutation: PPARg1 K132A/R137A, NR concentration 270 nM)
Procedure, shortened: as §1

[15] = system: PPARg homodimer (NR concentration 180 nM)
Procedure, shortened: as §1

[16] = system: PXR:RXRa (NR concentration 270 nM, RXRa partner concentration 90 nM)
Procedure, shortened: as §1

[17] = system: PXR homodimer (NR concentration 270 nM)
Procedure, shortened: as §1

[18] = system: RARa:RXR (NR concentration 270 nM, RXRa partner concentration 90 nM)
Procedure, shortened: as §1

[19] = system: RARa homodimer (NR concentration 270 nM)
Procedure, shortened: as §1

[20] = system: RARb:RXRa (NR concentration 270 nM, RXRa partner concentration 90 nM)
Procedure, shortened: as §1

Row | Sequence | PBM binding z-score [1] | PBM binding z-score [2] | PBM binding z-score [3] | PBM binding z-score [4] | PBM binding z-score [5] | PBM binding z-score [6] | PBM binding z-score [7] | PBM binding z-score [8] | PBM binding z-score [9] | PBM binding z-score [10] | PBM binding z-score [11] | PBM binding z-score [12] | PBM binding z-score [13] | PBM binding z-score [14] | PBM binding z-score [15] | PBM binding z-score [16] | PBM binding z-score [17] | PBM binding z-score [18] | PBM binding z-score [19] | PBM binding z-score [20]
1 | ATCGAAAGGTCGTGAGGTCAGTATACAGAAAGGC | 6.58 | 5.12 | 1.48 | 4.57 | 1.04 | 5.7 | 5.27 | 5.25 | 2.05 | 3.65 | 0.335 | 2.89 | 1.16 | 0.766 | 3.48 | 5.08 | 0.97 | 5.65 | 1.02 | 5.02
2 | CCGACTGGGGCATAAGGTTACCAGAAGCCAGCCC | 0.432 | 1.72 | -0.288 | 0.864 | -1.26 | 2 | 2.27 | 3.48 | 1.75 | 2.93 | 3.11 | 3.13 | -1.29 | -1.2 | 0.743 | 0.265 | -0.64 | 1.84 | -0.798 | 1.78
3 | TCATATAGCTAAAGGTGAAAGTCGAACGATATGA | 1.12 | 1.09 | -0.213 | 1.26 | -0.321 | 2.67 | 2.06 | 3.08 | 3.19 | 3.31 | 1.54 | 1.41 | 0.485 | 1.01 | 0.548 | 0.662 | 0.459 | 1.51 | 0.712 | 1.62
4 | CCGAGTAGGTTATGGGACATTCAGGCAACGGTGA | 0.111 | 0.356 | 0.00939 | 0.277 | 0.141 | 0.923 | 1.53 | 2.35 | 0.542 | 1.74 | 3.53 | 2.6 | -0.291 | -0.241 | 1.11 | -0.0515 | 0.264 | 0.315 | 0.595 | 0.813
5 | CGGACTGGGGCATAAGGTTACCATAAGCCAGCCC | 0.339 | 2.09 | -0.514 | 1.11 | -0.487 | 2.78 | 4.19 | 4.81 | 2.94 | 4.56 | 4.08 | 5.2 | 1.2 | 1.32 | 1.19 | 0.635 | -0.0559 | 1.48 | -0.515 | 1.78
6 | AGTCAAAGTTCACTAGGTAACGTCAGATTCAGCT | 4.66 | 4.88 | 2.92 | 2.84 | 0.994 | 4.68 | 6.81 | 6.74 | 4.13 | 5.98 | 2.77 | 4.95 | 1.36 | 0.959 | 2.35 | 3.97 | 3.07 | 3.22 | 1.07 | 4.88
7 | CCTACTGGGCCATTCAGAGGTCATTGAACATATG | 2.73 | 4.42 | 6.32 | 4.04 | 0.612 | 4.06 | 2.51 | 3.47 | 1.18 | 2.51 | 4.56 | 4.39 | 0.0817 | -0.464 | 3.64 | 5.2 | 3.45 | 5.13 | 1.15 | 3.23
8 | TCGAGTAGGTTAGTCGGGGAATTCAGCCAACATA | -0.0396 | -0.257 | -0.394 | -0.065 | -0.946 | 0.287 | -0.188 | 0.615 | 0.883 | 0.675 | 2.15 | 1.62 | -0.453 | -0.828 | -0.2 | -0.311 | -0.47 | -0.102 | -0.0152 | -0.105
9 | GTACCAAGGTGAATAGGCCGTTGATGAGTAGGCG | 0.0834 | 0.126 | -0.456 | -0.22 | -0.582 | 1.08 | 0.806 | 0.724 | -0.00292 | 0.38 | 1.64 | 2.14 | -0.316 | -0.431 | 0.326 | 0.0653 | -0.287 | 0.238 | 0.218 | 1.36
10 | TCATATAGGTAAAGGTAAAAGTCGAACGATATGA | 0.715 | 1.06 | -0.299 | 0.926 | -0.151 | 2.1 | 2.75 | 3.46 | 4.13 | 3.8 | 3.98 | 3.36 | 1.85 | 1.27 | 0.454 | 0.53 | 0.308 | 0.709 | 1.3 | 0.845
11 | TGAATGAGGTTATAGGATCAGGGAACGTTGCAAA | 1.98 | 1.6 | -0.459 | 1.39 | -0.108 | 3.28 | 2.06 | 2.51 | 1.15 | 2.08 | 1.16 | 2.21 | 0.833 | -0.0124 | 0.65 | 1.05 | 0.148 | 1.82 | 0.469 | 1.48
12 | AGTCAAAGTTCACTAGGTAAAGTAAGATTCAGCT | 5.11 | 4.89 | 2.94 | 2.95 | 0.968 | 4.53 | 7.12 | 6.14 | 3.45 | 5.45 | 1.8 | 4.56 | 0.983 | 1.74 | 2.43 | 3.9 | 2.63 | 3.07 | 1.41 | 4.74
13 | TCTATTAGTTGAATAGGGCAACCGAAACAGCGGA | 0.393 | 0.654 | -0.213 | 0.664 | 0.0451 | 1.16 | 0.438 | 1.92 | 3.61 | 2.81 | 2.01 | 1.19 | 0.574 | 0.929 | 0.658 | 0.411 | 0.0472 | 0.67 | 0.29 | 1.13
14 | TCTAGTAGGTTAGGGGCATTCAGAATGGCGTCGA | 0.875 | 0.688 | 0.102 | 1.21 | 0.903 | 1.94 | 2 | 3.69 | 3.42 | 3.55 | 4.9 | 4.09 | 0.212 | 0.421 | 1.07 | 0.642 | 0.791 | 0.791 | 0.549 | 1.35
